Assay results published in PubChem BioAssay (NCI).
The panel holds about 83,000 compounds, 20% with a hit somewhere; the sample as a whole holds those more often.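 In brief: 96-well plates, 48 h treatment, single concentration, percent growth endpoint.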 Unmarked numbers belong to inactive results. Active and inactive are the calls of the source. The calls were made as follows: active = growth percent below 10; inactive = the rest.

Key:
Test in all cases: NCI-60 one-dose screen, 48 h (100 = growth as untreated, 0 = no growth, -100 = all killed)
Conditions in all cases: 10 µM unless noted
[1] = test system: HCT-15 colon
[2] = test system: HT29 colon
[3] = test system: SNB-75 CNS
[4] = test system: SNB-19 CNS
[5] = test system: U251 CNS
[6] = test system: PC-3 prostate
[7] = test system: SK-MEL-5 melanoma
[8] = test system: UACC-62 melanoma
[9] = test system: LOX IMVI melanoma
[10] = test system: SK-MEL-28 melanoma
[11] = test system: SK-MEL-2 melanoma
[12] = test system: EKVX NSCLC
[13] = test system: SN12C renal
[14] = test system: UO-31 renal
[15] = test system: TK-10 renal
[16] = test system: ACHN renal
[17] = test system: CAKI-1 renal
[18] = test system: A498 renal
[19] = test system: CCRF-CEM leukemia
[20] = test system: MOLT-4 leukemia

SMILES	growth [1]	growth [2]	growth [3]	growth [4] [%]	growth [5]	growth [6] [%]	growth [7]	growth [8]	growth [9]	growth [10] [%]	growth [11]	growth [12] [%]	growth [13] [%]	growth [14]	growth [15]	growth [16]	growth [17] [%]	growth [18]	growth [19]	growth [20]
COc1ccc(/C(=N/O)c2cc(OC)c(OC)c(OC)c2)c(OC)c1N	24.5%	13.7%	8.03% (active)	45.2	27.5%	19.2	14.4%	31.7%	45%	59.2	36.5%	47.4	52.8	49.3%	35.3%	43.3%	23.9	-4.33% (active)	22.3%	27.8%
O=[N+]([O-])c1ccc(S(=O)(=O)N2CCN(c3ccnc4cc(Cl)ccc34)CC2)c([N+](=O)[O-])c1	66.6%	93.5%	73.8%	98.2	93.9%	95.1	98.8%	81.8%	32%	108	101%	87.9	88.2	55.4%	95.4%	84.3%	81.1	90%	14.8%	44.5%
CC1CCN(C(=O)CSc2nc3sc4c(c3c(=O)[nH]2)CCCC4)CC1	102%	116%	99.5%	106	95.5%	100	91.8%	105%	86.4%	125	80.2%	98.9	102	82.6%	163%	101%	96.4	95.8%	74.4%	98.5%
OC1CC2c3ccccc3C1c1ccccc12 (stereo not given)	106%	110%	90.5%	117	95.8%	100	106%	103%	97.3%	112	117%	108	106	95.7%	96.9%	111%	94.5	125%	104%	106%
CCN(Cc1ccc(CN(CC)C(=O)C(Br)Br)cc1)C(=O)C(Br)Br	24.5%	6.76% (active)	54.9%	60.8	-9.38% (active)	41.3	12.3%	18.2%	37.1%	36.7	76.9%	31.3	48.9	52.2%	48.1%	12.1%	28.3	38.3%	24.9%	34.2%
O=C(Nc1cccc(Cl)c1)c1cc([N+](=O)[O-])ccc1O	61.7%	49.8%	67.8%	53.3	47.5%	35.4	16.7%	18%	34%	28.6	5.35% (active)	60.5	55.1	45.5%	61%	59.9%	52.6	8.44% (active)	46.4%	35.7%
COc1cc(C2C3=C(COC3=O)Nc3c2ccc2c3CCCC2)cc2c1OCO2 (stereo not given)	11.2%	-3.84% (active)	34.3%	36.1	23.1%	31.7	-18.8% (active)	36.4%	27.7%	70.1	18.6%	47.9	28	47.7%	65.9%	29.2%	33.2	8.51% (active)	14.6%	18.3%
O=C1Nc2cc(Cl)ccc2/C1=C/c1ccc(N2CCOCC2)s1	112%	97.3%	101%	86.6	96.7%	92.5	104%	103%	106%	114	91.4%	105	104	85.9%	-3.94% (active)	114%	100	87.1%	99.8%	92.8%
CN(C)c1nc(N)c(N=O)c(N)n1	111%	117%	98.5%	112	103%	99.4	110%	103%	99.1%	114	104%	111	110	101%	110%	109%	103	76.1%	112%	105%
C=C1C(=O)O[C@H]2[C@H]1CC/C(COC(=O)NCCc1ccc(Br)cc1)=C\CC[C@@]1(C)O[C@@H]21	1.58% (active)	-46.7% (active)	56.8%	40.9	41.2%	36.4	64%	-54.3% (active)	-68.2% (active)	30.6	57.8%	57.3	16.8	-20.5% (active)	25.9%	-60.1% (active)	22.6	79.1%	4% (active)	-19.1% (active)
O=[N+]([O-])c1c(S(=O)(=O)O)cc2cc(S(=O)(=O)O)ccc2c1[N+](=O)[O-]	101%	103%	98.1%	108	100%	100	100%	97%	94.3%	103	107%	101	101	76.5%	93%	98.8%	93.8	106%	107%	93.8%
Cc1cc(C(=O)CSc2nc3ccccc3c(=O)[nH]2)c(C)n1C	104%	96.6%	118%	95.5	96.2%	83.9	98.4%	90.5%	94.7%	121	87.9%	94.9	95.4	38.9%	93.1%	107%	95.9	74.6%	87.2%	118%
CN(C)CCCNC(=O)C(c1ccccc1)c1ccccc1	104%	95.9%	94.5%	97.3	98.2%	99.1	103%	98.8%	89.3%	109	95.6%	106	96.8	84.1%	88.2%	93.5%	99.5	104%	100%	85.3%
Cc1ccc(S(=O)(=O)OCC(=O)Nc2ccc(C(=O)O)c(O)c2)cc1	109%	98.6%	98.8%	108	96.7%	91.3	96.3%	99.9%	78.5%	98.6	39.5%	103	105	53%	118%	102%	102	99.3%	83.5%	57.1%
CCOC(=O)c1cc(/C(=N\O)c2cc(OC)c(OC)c(OC)c2)n2cc(C)cc(C)c12	17.9%	6.89% (active)	25.1%	40.5	12.6%	41	12.1%	19.8%	31.8%	56.1	2.79% (active)	37.7	30.3	48.7%	26.7%	10.5%	37.1	-6.21% (active)	9.43% (active)	9.33% (active)
Nc1ccccc1C#C/C=C\C#Cc1cccc(O)c1	44.1%	76.2%	42.8%	88.4	43%	64.2	34%	23.8%	45.8%	81.7	20.2%	71.8	67.2	12.4%	83.8%	36.4%	31.3	78.6%	32%	27.1%
